The results in this text go back to the supplement of paper PMC11732987, “Enantioselective OTUD7B fragment discovery through chemoproteomics screening and high-throughput optimisation” (Communications Chemistry, 2025).

A number with no mark means an inactive call.

Holding throughout (test): log2 ratio of Biotin-Ahx-Ub-VS probe labelling (fragment/DMSO); higher = less target engagement (more negative = stronger competition), active = hit call of the paper (q ≤ 0.05, log2 ratio ≤ -1)
What all share (settings): compound concentration: 200 uM; treatment time: 3 h

The target of assay [1] is T1, USP42 (UniProt Q9H9J4).
T1 sequence (whole entry): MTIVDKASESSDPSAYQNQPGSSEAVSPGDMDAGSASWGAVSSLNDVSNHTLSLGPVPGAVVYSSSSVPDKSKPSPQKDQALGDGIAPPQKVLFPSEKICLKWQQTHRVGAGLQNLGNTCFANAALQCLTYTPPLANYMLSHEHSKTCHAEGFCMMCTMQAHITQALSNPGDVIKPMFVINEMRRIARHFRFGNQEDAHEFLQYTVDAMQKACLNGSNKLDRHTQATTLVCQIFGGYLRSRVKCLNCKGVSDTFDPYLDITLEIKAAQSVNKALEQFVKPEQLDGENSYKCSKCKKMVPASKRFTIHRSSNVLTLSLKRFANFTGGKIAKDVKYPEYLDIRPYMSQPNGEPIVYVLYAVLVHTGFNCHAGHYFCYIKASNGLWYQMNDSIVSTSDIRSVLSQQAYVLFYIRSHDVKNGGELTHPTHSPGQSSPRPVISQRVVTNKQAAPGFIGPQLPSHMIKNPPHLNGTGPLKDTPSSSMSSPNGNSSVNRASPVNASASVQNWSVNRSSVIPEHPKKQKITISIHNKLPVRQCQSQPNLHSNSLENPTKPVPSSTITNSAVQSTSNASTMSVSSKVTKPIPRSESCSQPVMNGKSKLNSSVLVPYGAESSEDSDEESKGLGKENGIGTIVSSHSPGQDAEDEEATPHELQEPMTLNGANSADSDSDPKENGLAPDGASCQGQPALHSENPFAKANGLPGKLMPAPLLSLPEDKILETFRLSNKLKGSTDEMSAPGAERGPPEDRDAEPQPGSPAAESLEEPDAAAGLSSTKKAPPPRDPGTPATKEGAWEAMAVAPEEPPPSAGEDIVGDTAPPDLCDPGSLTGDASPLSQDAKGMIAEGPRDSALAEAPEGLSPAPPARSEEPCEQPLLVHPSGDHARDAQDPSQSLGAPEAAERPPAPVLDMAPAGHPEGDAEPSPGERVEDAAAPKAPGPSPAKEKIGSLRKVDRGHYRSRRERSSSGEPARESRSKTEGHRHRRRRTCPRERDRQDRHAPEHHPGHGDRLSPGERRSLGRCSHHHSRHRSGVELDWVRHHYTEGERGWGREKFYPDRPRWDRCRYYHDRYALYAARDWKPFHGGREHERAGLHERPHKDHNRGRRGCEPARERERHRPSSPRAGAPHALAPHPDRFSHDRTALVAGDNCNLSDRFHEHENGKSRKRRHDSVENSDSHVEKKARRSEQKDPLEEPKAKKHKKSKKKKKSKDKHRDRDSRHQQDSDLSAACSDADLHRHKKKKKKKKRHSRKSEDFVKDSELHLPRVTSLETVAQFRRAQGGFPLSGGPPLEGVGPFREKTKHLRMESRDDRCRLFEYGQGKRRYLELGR
Summed up:
(§1)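 Labelled DUBs from HEK293T lysate were NeutrAvidin-enriched, digested with LysC and trypsin, and run by diaPASEF LC-MS/MS. Before that, each 495 µg sample in Tris/CHAPS/IGEPAL buffer with protease inhibitors was treated in triplicate with fragment at 200 µM or vehicle for 3 h, then with Biotin-Ahx-Ub-VS at 0.5 µM final for 1 h. Values are average log2 ratios of fragment over vehicle by unpaired t-test, based on global-median-normalised Spectronaut label-free quantities from proteins with ≥2 unique peptides.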

Assay [2] has as its target USP46 (UniProt P62068). Summed up: as §1
Assay [3] deals with T2, USP47 (UniProt Q96K76).
T2 sequence (whole entry): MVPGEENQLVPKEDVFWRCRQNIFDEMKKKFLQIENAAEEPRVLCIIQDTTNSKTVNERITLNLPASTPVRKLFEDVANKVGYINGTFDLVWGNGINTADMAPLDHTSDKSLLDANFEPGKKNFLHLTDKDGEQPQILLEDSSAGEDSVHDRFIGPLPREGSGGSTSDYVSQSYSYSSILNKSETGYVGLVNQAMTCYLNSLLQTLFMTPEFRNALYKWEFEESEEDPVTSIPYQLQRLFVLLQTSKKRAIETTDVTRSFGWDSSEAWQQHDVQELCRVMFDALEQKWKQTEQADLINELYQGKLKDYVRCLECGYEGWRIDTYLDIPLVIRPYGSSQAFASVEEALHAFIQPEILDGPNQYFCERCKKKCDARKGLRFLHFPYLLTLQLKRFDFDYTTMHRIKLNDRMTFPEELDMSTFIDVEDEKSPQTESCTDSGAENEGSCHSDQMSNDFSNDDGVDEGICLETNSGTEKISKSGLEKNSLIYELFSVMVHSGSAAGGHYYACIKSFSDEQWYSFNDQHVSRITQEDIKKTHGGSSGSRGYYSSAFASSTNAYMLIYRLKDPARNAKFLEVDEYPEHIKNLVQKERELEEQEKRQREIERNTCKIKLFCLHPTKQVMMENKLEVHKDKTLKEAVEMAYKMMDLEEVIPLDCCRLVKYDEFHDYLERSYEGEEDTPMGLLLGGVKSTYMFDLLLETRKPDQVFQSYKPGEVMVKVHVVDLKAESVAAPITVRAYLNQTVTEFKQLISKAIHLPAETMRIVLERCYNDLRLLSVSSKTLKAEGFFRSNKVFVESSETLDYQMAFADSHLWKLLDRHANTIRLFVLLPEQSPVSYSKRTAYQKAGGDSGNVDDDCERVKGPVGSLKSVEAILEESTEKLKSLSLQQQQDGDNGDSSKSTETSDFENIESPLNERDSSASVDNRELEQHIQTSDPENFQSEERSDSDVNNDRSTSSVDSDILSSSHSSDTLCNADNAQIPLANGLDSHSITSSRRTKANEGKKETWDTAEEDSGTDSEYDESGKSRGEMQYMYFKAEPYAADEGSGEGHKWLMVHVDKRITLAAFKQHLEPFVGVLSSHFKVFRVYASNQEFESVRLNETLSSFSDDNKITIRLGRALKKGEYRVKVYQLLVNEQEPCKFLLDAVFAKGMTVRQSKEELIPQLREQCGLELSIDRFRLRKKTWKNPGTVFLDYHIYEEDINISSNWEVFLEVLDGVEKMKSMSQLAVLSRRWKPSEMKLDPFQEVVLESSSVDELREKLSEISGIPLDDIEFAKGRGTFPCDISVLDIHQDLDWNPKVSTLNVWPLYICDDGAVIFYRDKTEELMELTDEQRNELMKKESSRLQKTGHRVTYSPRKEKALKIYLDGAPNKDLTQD
Summed up:
as §1

In assay [4] the target is T3, USP48 (UniProt Q86UV5).
T3 sequence (whole entry): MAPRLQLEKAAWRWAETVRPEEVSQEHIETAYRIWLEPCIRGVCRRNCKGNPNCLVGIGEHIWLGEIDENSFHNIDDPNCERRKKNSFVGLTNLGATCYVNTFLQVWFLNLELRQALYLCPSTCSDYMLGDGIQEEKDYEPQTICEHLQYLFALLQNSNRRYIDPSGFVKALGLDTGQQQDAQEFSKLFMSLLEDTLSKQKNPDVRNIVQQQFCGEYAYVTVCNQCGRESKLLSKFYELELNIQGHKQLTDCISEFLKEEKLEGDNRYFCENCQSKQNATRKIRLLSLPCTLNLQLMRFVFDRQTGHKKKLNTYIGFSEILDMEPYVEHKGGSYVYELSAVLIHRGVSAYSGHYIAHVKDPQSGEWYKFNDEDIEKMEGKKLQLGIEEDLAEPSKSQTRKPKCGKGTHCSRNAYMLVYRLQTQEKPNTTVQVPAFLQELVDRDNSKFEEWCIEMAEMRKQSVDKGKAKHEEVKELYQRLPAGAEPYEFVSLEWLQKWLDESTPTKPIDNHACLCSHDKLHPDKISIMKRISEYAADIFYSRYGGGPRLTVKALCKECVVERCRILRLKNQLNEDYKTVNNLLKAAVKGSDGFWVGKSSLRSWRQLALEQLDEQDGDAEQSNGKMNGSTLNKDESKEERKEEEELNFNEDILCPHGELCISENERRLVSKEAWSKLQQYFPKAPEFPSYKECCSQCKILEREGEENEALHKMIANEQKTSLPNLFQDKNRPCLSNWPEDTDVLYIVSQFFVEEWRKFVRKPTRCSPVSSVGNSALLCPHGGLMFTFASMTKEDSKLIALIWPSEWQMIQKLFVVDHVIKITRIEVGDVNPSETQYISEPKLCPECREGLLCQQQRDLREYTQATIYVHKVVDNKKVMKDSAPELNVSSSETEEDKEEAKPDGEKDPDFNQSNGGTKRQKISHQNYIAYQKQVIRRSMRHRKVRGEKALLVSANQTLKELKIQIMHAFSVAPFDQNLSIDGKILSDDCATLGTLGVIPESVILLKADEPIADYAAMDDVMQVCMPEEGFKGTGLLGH
Summed up: as §1

Assay [5] has as its target T4, USP5 (UniProt P45974).
T4 sequence (whole entry): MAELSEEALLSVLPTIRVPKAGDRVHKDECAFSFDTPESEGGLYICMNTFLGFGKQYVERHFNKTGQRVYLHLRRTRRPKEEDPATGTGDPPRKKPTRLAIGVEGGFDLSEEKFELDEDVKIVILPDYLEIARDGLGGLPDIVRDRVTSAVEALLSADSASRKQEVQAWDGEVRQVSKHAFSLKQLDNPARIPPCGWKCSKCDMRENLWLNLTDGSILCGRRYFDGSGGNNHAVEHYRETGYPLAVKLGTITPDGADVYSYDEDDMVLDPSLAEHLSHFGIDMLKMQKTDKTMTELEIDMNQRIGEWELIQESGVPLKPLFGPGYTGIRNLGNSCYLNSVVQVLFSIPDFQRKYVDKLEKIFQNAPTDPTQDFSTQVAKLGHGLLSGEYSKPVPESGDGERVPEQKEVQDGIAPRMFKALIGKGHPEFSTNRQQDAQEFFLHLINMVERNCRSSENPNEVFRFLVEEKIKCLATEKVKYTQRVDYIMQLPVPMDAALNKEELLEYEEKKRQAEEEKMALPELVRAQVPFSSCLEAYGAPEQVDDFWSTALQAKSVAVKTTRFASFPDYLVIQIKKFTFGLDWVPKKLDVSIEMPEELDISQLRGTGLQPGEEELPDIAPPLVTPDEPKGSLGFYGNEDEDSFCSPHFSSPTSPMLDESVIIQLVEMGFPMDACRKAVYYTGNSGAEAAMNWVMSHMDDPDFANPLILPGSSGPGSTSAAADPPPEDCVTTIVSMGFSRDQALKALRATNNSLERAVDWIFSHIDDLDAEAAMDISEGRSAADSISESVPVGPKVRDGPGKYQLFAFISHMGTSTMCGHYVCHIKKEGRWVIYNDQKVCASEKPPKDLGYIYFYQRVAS
Summed up:
as §1

Assay [6] addresses USP54 (UniProt Q70EL1). Summed up:
as §1

Assay [7] addresses USP7 (UniProt Q93009). Summed up: as §1
Assay [8] deals with T5, USP8 (UniProt P40818).
T5 sequence (whole entry): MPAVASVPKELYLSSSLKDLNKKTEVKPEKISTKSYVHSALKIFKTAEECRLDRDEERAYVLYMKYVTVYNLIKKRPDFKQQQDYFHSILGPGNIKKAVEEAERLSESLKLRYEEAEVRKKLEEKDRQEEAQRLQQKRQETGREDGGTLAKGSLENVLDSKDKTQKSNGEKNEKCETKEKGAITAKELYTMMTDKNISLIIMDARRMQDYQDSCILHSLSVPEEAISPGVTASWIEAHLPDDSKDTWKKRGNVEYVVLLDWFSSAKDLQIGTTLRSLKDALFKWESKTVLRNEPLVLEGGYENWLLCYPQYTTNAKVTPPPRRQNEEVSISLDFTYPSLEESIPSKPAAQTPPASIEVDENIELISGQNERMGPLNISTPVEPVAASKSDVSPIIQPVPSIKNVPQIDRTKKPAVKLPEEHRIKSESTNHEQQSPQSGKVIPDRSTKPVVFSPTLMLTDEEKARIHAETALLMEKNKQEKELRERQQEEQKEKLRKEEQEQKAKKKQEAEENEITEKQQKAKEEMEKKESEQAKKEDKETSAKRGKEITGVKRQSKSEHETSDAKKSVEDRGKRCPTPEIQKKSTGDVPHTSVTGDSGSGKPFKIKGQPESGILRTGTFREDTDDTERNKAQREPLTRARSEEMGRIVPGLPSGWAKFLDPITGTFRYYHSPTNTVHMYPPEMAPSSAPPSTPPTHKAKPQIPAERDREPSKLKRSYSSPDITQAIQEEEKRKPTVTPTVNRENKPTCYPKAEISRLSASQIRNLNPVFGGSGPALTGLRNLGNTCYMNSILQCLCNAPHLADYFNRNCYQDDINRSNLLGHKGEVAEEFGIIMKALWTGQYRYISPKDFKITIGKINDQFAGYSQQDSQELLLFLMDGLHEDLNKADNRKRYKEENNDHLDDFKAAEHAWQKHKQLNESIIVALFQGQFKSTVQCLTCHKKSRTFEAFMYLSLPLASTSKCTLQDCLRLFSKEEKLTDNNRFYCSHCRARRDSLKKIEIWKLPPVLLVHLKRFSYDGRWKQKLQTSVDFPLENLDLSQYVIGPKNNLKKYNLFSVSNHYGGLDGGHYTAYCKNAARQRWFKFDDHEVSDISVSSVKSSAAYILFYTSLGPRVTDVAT
Summed up: as §1

Assay [9] concerns the target USP9X (UniProt Q93008). Summed up:
as §1

Assay [10] concerns the target UniProt O00487. Summed up:
as §1

USP54, sequence (Q70EL1 whole entry): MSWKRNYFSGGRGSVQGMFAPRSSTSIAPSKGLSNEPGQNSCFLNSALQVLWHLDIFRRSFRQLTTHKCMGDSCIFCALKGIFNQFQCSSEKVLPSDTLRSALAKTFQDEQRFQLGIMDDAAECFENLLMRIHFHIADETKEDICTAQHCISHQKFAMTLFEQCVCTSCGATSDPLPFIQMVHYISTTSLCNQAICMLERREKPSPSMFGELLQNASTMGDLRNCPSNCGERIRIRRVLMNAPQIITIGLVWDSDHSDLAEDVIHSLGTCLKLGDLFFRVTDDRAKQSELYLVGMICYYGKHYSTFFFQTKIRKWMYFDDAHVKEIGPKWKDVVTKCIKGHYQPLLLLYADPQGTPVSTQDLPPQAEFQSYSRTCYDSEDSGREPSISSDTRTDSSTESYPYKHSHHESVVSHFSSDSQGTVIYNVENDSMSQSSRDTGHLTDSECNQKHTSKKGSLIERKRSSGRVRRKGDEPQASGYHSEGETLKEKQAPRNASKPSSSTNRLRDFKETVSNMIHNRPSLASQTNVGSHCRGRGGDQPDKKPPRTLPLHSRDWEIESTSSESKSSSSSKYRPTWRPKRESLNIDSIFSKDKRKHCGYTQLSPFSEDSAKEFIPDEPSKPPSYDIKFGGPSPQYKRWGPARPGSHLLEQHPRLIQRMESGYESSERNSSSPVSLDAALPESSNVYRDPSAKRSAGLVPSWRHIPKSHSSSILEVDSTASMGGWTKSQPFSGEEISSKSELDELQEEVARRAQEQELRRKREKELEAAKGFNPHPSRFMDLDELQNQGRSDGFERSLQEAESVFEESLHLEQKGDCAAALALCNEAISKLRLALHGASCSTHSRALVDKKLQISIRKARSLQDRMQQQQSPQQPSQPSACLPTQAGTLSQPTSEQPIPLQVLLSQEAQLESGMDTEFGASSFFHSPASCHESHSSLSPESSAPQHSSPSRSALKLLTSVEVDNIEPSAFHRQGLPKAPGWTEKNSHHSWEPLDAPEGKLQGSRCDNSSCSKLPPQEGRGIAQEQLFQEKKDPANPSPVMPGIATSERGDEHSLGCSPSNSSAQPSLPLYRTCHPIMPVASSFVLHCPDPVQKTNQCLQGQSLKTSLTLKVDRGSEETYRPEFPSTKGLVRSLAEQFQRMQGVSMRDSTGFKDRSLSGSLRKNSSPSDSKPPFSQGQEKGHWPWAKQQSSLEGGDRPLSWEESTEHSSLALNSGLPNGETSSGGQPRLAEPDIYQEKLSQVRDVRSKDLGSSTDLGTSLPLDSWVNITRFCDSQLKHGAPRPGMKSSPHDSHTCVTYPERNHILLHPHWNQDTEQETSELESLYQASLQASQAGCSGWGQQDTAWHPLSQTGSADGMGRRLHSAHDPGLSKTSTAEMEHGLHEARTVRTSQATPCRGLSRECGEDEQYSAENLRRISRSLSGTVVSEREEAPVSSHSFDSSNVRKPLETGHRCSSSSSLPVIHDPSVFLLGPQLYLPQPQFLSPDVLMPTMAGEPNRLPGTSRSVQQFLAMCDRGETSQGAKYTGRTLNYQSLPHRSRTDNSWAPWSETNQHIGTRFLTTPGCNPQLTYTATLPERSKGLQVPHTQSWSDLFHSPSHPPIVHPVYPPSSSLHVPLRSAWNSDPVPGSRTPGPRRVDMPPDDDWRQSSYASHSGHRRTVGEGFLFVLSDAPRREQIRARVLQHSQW
USP46, sequence (P62068 whole entry): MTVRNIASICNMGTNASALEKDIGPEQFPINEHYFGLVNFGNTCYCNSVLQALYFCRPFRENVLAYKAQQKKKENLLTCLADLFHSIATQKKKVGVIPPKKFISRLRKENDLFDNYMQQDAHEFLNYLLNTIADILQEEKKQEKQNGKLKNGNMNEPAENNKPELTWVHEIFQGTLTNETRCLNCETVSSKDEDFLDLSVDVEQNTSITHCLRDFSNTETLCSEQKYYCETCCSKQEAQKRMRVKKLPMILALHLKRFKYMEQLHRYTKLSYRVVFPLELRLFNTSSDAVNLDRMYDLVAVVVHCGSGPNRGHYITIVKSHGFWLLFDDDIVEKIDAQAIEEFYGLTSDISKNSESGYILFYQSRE
USP7, sequence (Q93009 whole entry, looked up): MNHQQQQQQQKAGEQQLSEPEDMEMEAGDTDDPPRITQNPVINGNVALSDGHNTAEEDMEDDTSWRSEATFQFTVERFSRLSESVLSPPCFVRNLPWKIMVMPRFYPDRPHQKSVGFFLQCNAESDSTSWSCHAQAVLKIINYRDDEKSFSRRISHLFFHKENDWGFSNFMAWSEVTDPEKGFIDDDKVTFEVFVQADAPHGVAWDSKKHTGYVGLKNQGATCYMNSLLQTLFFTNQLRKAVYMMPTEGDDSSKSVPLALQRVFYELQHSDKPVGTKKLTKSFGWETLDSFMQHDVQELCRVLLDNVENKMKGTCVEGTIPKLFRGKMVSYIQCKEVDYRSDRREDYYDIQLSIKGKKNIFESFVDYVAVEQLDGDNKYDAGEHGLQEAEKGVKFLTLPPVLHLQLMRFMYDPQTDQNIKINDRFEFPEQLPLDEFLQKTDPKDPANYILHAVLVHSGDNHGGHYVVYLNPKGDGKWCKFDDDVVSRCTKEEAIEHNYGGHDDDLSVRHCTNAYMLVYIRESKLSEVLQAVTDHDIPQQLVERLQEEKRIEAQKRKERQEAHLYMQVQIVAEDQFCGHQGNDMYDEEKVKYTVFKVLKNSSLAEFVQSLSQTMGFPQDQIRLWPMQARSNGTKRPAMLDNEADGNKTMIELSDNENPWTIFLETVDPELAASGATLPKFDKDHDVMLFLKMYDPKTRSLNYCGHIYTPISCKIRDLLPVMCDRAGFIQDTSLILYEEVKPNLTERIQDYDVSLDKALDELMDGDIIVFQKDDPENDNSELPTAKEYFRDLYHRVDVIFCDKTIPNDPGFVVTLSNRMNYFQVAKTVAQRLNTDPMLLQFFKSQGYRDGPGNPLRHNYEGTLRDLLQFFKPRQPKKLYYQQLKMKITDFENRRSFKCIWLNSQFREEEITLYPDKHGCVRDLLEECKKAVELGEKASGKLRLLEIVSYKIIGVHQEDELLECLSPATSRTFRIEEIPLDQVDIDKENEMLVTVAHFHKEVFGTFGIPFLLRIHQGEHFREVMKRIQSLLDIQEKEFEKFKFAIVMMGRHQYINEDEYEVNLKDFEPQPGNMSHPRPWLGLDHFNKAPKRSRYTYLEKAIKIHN
UniProt O00487, sequence (O00487 whole entry): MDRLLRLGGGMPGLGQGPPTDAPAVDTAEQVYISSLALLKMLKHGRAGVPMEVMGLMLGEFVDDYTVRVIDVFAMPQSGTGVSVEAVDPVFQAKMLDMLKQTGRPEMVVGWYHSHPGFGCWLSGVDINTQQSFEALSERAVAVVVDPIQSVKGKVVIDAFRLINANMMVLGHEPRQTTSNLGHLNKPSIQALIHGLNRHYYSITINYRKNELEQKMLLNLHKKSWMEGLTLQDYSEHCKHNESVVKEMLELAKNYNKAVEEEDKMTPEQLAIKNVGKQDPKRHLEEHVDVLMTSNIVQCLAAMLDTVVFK

Take `O=C(CCl)Nc1ccc2c(c1)OC(F)(F)O2`: the “log2 ratio of Biotin-Ahx-Ub-VS probe labelling” value in [1] is -0.384; in assay [2] it was -0.0942; in [3], -1.16 (active); in [4], -0.476; in [5], 0.218; in [6] it was 0.684. In addition, the “log2 ratio of Biotin-Ahx-Ub-VS probe labelling” value in assay [7] is -0.296; in assay [8], -0.29; in assay [9], -0.301; in assay [10], 0.0325.
